Each structure is given as a SMILES string. In all, about 310,000 compounds went through this assay and about 14,000 (4.5%) showed an effect of 50% or more. Effects have a minus sign here. For the sample, strong results were picked, then their nearest neighbours and some compounds at random.
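Note: peak tail current of the secondary pulse compared with the same well before compound.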

Sequence of human ether-à-go-go-related gene (hERG) potassium channel (Q12809 whole entry, looked up): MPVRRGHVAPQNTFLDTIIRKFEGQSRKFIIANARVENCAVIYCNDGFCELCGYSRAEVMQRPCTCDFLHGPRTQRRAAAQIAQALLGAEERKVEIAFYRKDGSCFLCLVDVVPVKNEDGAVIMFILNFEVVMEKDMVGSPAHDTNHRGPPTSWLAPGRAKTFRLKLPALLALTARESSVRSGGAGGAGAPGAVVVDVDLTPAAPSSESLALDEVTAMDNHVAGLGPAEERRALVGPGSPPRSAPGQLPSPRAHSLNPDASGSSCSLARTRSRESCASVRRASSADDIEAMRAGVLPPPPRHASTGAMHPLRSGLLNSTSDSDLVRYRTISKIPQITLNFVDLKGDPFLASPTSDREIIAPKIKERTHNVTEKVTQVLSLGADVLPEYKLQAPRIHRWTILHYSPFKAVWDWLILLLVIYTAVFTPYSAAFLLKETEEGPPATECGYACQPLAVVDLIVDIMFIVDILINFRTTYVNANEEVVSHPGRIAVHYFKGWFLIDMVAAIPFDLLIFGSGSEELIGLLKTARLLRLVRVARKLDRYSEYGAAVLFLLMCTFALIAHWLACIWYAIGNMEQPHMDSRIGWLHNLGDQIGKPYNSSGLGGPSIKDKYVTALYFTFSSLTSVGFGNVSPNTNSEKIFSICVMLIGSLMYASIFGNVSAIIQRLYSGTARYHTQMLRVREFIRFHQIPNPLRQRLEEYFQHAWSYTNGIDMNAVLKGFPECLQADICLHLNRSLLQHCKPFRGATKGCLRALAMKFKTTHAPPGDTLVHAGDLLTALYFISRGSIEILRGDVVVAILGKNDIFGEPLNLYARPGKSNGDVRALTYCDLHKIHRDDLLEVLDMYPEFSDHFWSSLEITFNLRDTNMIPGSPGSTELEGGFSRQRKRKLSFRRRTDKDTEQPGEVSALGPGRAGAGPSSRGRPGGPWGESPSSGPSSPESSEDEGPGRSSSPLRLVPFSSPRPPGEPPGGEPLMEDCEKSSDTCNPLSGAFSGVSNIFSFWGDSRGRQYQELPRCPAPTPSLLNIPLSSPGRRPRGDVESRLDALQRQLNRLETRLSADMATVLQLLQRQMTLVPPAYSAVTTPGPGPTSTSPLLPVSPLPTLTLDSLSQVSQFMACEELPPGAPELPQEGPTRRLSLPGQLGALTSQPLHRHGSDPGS

The assay concerns the target human ether-à-go-go-related gene (hERG) potassium channel (human, UniProt Q12809). Kind of assay: primary screen, population patch clamp on CHO cells stably expressing hERG; higher = less effect of the substance.
For `O=C(NCCc1cccc(C(F)(F)F)c1)C1CCC(=O)N(C2CC2)C1` (stereo not drawn), the “hERG current change (%, negative = inhibition) at 10uM” value is on record as 3.12%.

As to `Cc1cc(=O)oc2cc(OCC(=O)Nc3ccc(CN4CCOCC4)cc3)ccc12`, the “hERG current change (%, negative = inhibition) at 10uM” value is reported as 3.15%.

With `Cc1cc(C)c(NC(=O)C2CCCN2CCOC(=O)c2ccccc2)c(C)c1.Cl` (stereo not drawn), the “hERG current change (%, negative = inhibition) at 10uM” value is -26%.

As to `CCc1ccc(CN2CCC(n3nccc3NC(=O)c3cccc(F)c3)CC2)cc1`, the “hERG current change (%, negative = inhibition) at 10uM” value is on record as -75.3%.

For the compound `N#Cc1ccc(N2CCOCC2)nc1`, the “hERG current change (%, negative = inhibition) at 10uM” value was -0.729%.

On to `Cc1ccc(S(=O)(=O)N(C)C)cc1NC(=S)N(C)C1CCN(C)CC1`, for which the “hERG current change (%, negative = inhibition) at 10uM” value was determined as 16.2%.

In the case of `O=C(O)CC(SCC(=O)Nc1ccccc1)C(=O)O` (stereo not drawn), the “hERG current change (%, negative = inhibition) at 10uM” value is given as 23%.

In the case of `CS(=O)(=O)Nc1ccccc1C(=O)NCc1ccco1`, the “hERG current change (%, negative = inhibition) at 10uM” value was found to be -2.03%.

In the case of `N#CCSc1nnc(COc2ccc3ccccc3c2)o1`, the “hERG current change (%, negative = inhibition) at 10uM” value is listed as -5.89%.

With `COC(=O)c1ccc(S(=O)(=O)NCc2ccco2)o1`, the “hERG current change (%, negative = inhibition) at 10uM” value worked out at 6.1%.

Regarding `Cc1ccc2nc(C)cc(N/N=C/c3cccc(O)c3)c2c1`, the “hERG current change (%, negative = inhibition) at 10uM” value stood at 12.4%.

With `COc1ccc(S(=O)(=O)Cc2ccc(C(=O)N3CCCC3)o2)cc1`, the “hERG current change (%, negative = inhibition) at 10uM” value is given as 1.74%.

With `COc1cc(C(=O)N/N=C/c2coc3ccc(Cl)cc3c2=O)ccc1O`, the “hERG current change (%, negative = inhibition) at 10uM” value is 14.2%.

As to `CC1(C(=O)O)COC(c2ccc(Cl)cc2)OC1` (stereo not drawn), the “hERG current change (%, negative = inhibition) at 10uM” value worked out at -25.3%.

For `COc1ccc(COc2ccc3ccc(=O)oc3c2)cc1`, the “hERG current change (%, negative = inhibition) at 10uM” value worked out at 9.33%.

As to `CN(CC(O)COCc1cccs1)C1CCCCC1` (stereo not drawn), the “hERG current change (%, negative = inhibition) at 10uM” value turned out to be -12.1%.

For `CCOCCCNCc1cn(-c2ccc(F)cc2F)nc1-c1ccccc1C`, the “hERG current change (%, negative = inhibition) at 10uM” value is listed as -48%.

In the case of `CCOc1ccc(NC(=S)N(CCc2ccncc2)C(C)C)cc1`, the “hERG current change (%, negative = inhibition) at 10uM” value is -50.6%.

In the case of `O=c1c2cc(NC(=S)NC3CCCCC3)ccc2nc2n1CCCCC2`, the “hERG current change (%, negative = inhibition) at 10uM” value was -70.2%.

With `CC1Cc2cc(S(=O)(=O)NCCc3ccccc3)ccc2N1C(=O)C1CC1` (stereo not drawn), the “hERG current change (%, negative = inhibition) at 10uM” value is 13.7%.

As to `O=C(CSCc1ccc([N+](=O)[O-])cc1)N/N=C/c1cccnc1`, the “hERG current change (%, negative = inhibition) at 10uM” value was -60.2%.

As for `COc1ccccc1NC(=O)C1=C(C)Nc2nnnn2C1c1ccncc1` (stereo not drawn), the “hERG current change (%, negative = inhibition) at 10uM” value is recorded as -12.4%.

Regarding `O=C1CCCCC1Sc1nnc(Nc2ccccc2)s1` (stereo not drawn), the “hERG current change (%, negative = inhibition) at 10uM” value is -7.47%.

Take `O=C(C1CCN(c2nc3ccc(Br)cc3s2)CC1)N1CCC2(CC1)OCCO2`: the “hERG current change (%, negative = inhibition) at 10uM” value is reported as -62.3%.

For the compound `COc1ccccc1CN1C[C@@H]2C[C@@H](c3ccc(C)cc3)N3CCC[C@@]23C1=O`, the “hERG current change (%, negative = inhibition) at 10uM” value was -43.6%.

Take `Cc1cccc(CSc2nc3ccncc3n2CC(=O)Nc2cc(C)cc(C)c2)c1`: the “hERG current change (%, negative = inhibition) at 10uM” value is listed as 9.09%.

For `COc1ccc(NC(=O)Cn2c(=O)c(C)nc3ccccc32)cc1Cl`, the “hERG current change (%, negative = inhibition) at 10uM” value is on record as -2.07%.

For `CCCn1c2ccccc2c2cnn(CC(=O)NCCCOC)c(=O)c21`, the “hERG current change (%, negative = inhibition) at 10uM” value is -1.43%.

With `Cc1ccc(Oc2ncnc(N)c2[N+](=O)[O-])cc1C`, the “hERG current change (%, negative = inhibition) at 10uM” value was 31.8%.

Take `CN1CCN(c2ccc(S(=O)(=O)N3CCCCC3)cc2NC(=O)CSCc2ccccc2)CC1`: the “hERG current change (%, negative = inhibition) at 10uM” value turned out to be -20.5%.

As to `CCOC(=O)/C(=N\Nc1cc(Cl)ccc1Cl)N1CCN(C)CC1`, the “hERG current change (%, negative = inhibition) at 10uM” value is listed as -16.9%.

In the case of `CCN(CC)/C(N)=N/c1nc(C)cc(C)n1`, the “hERG current change (%, negative = inhibition) at 10uM” value is 7.16%.

With `CCNS(=O)(=O)c1ccc(NC(=O)Nc2cccc(OC)c2)cc1`, the “hERG current change (%, negative = inhibition) at 10uM” value was found to be 8.01%.

In the case of `CC(C(=O)N1CCN(Cc2ccccc2)CC1)c1ccc([N+](=O)[O-])cc1` (stereo not drawn), the “hERG current change (%, negative = inhibition) at 10uM” value is -43.7%.

Regarding `c1ccc(-c2c(-c3ccccc3)n(Cc3ccco3)c3ncnc(NCCCn4ccnc4)c23)cc1`, the “hERG current change (%, negative = inhibition) at 10uM” value is reported as -71.6%.

For `COC(=O)c1ccc(-c2noc(CN(Cc3ccccn3)CC3CCCO3)n2)cc1` (stereo not drawn), the “hERG current change (%, negative = inhibition) at 10uM” value is reported as -75%.

Turning to `COc1ccc(N(C(=O)CNC(=O)c2ccco2)C(C(=O)NC2CCCC2)c2ccncc2)cc1` (stereo not drawn), the “hERG current change (%, negative = inhibition) at 10uM” value is reported as 13.1%.

For `C=CCn1c(SCC(=O)NCc2ccco2)nc2sc(C)c(C)c2c1=O`, the “hERG current change (%, negative = inhibition) at 10uM” value is on record as 3.62%.

Consider `CC(C)(C)OC(=O)N1CCC(CNC(=O)c2cccs2)CC1`, for which the “hERG current change (%, negative = inhibition) at 10uM” value came out at 10.9%.

Regarding `N#Cc1ccc(N2CCN(C(=O)c3cccs3)CC2)c(F)c1`, the “hERG current change (%, negative = inhibition) at 10uM” value is listed as -55.7%.

For `CC(C)(C)CC(C)(C)NCC(=O)Nc1c2c(nc3ccccc13)CCC2.O=C(O)C(=O)O`, the “hERG current change (%, negative = inhibition) at 10uM” value was -3.35%.

For `CCOc1cc(C=O)cc(Br)c1OCC(N)=O`, the “hERG current change (%, negative = inhibition) at 10uM” value was 2.71%.

Consider `O=C(c1ccc(Oc2ccc(Cl)cc2)c([N+](=O)[O-])c1)N1CCCC1`, for which the “hERG current change (%, negative = inhibition) at 10uM” value was -63%.

On to `O=c1cc2c(nn1Cc1ccc(F)cc1)-c1ccccc1CC2`, for which the “hERG current change (%, negative = inhibition) at 10uM” value is listed as -61.3%.

As to `CCN1CCN(c2ccc(NC(=O)c3cc(S(=O)(=O)N4CCCC4)ccc3Cl)cc2)CC1`, the “hERG current change (%, negative = inhibition) at 10uM” value came to -27.7%.

On to `O=C(Cn1cccc1C(=O)c1ccccc1)NCCCN1CCOCC1`, for which the “hERG current change (%, negative = inhibition) at 10uM” value is given as 13.4%.

Turning to `COc1ccc(Nc2nnc(-c3ccc(C)cc3)c3ccccc23)cc1C(=O)N1CCCCC1`, the “hERG current change (%, negative = inhibition) at 10uM” value is on record as -33.7%.

Take `CC(C)CCNC(=O)C(c1ccco1)N(Cc1ccc(F)cc1)C(=O)c1snc(C(N)=O)c1N` (stereo not drawn): the “hERG current change (%, negative = inhibition) at 10uM” value is -22.4%.

`COc1ccc(OCC(O)CN2C(=O)c3ccccc3C2=O)cc1` (stereo not drawn): the “hERG current change (%, negative = inhibition) at 10uM” value was 8.41%.

`CCCCN(Cc1nc2ccccc2c(=O)[nH]1)C(=O)CN1C(=O)NC2(CCCCC2)C1=O`: the “hERG current change (%, negative = inhibition) at 10uM” value is listed as -41.9%.

On to `Cc1ccc(-c2nnc(SCC(=O)Nc3sc(C)c(C)c3C#N)n2C)cc1`, for which the “hERG current change (%, negative = inhibition) at 10uM” value is reported as -54.1%.

In the case of `Cc1cc(CN(C)C(=O)c2ccc3nc(Cc4ccccc4F)oc3c2)on1`, the “hERG current change (%, negative = inhibition) at 10uM” value was found to be -5.71%.

Turning to `Cc1cccc(C(=O)N2CCC(=O)N(C(COCc3ccc(Cl)cc3)Cc3ccccc3)CC2)c1` (stereo not drawn), the “hERG current change (%, negative = inhibition) at 10uM” value was -25.7%.

In the case of `COc1ccc(-n2cc3ccc([N+](=O)[O-])cc3n2)cc1`, the “hERG current change (%, negative = inhibition) at 10uM” value is listed as 7.2%.

Values taken from publication PMC4336329 (PLoS ONE, 2015).
